This is an account of results in PubChem BioAssay (Tox21).

Inconclusive results are not listed. Calls of active or inactive are those of the source. Unless noted, the call rests on the fitted dose curve; in most records, active means well fitted curve in the direction sought with a large enough effect in the repeat runs; inconclusive means weak or mixed curves; inactive means no such curve, though single readings can be large; an effect the other way counts as inactive or inconclusive. Positions of bridges follow the written chain, without caps; N, C: chain ends. Residues, ends and D or L forms follow the SMILES beside them.

Experiment [1] in a line: qHTS assay for small molecule agonists of the p53 signaling pathway (AID 651631; calls by dose curve; further: nearly all actives have a fitted effect of over 15% in size; further: potency means the concentration at half of the fitted maximal effect). In short, it runs like this:
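Read-out is beta-lactamase FRET fluorescence measured 2 h after substrate addition at room temperature, in HCT-116 cells with a p53 response element-driven reporter exposed to compounds for 16 h at 37 °C.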

Experiment [2] in a line: qHTS assay for small molecule agonists of the p53 signaling pathway - cell viability (AID 651633; calls by dose curve; further: nearly all actives have a fitted effect of over 30% in size; further: potency means the concentration at half of the fitted maximal effect). Summed up:
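p53RE-bla cells were treated with compound for 16 hours at 37 C. Cytotoxicity was then measured as CellTiter-Glo luminescence after 30 min at room temperature.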

The nature of experiment [3]: qHTS assay for small molecules that induce genotoxicity in human embryonic kidney cells expressing luciferase-tagged ATAD5 - cell viability (AID 651634; calls by dose curve; further: nearly all actives have a fitted effect of over 25% in size; further: potency means the concentration at half of the fitted maximal effect). In short, it runs like this:
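Live-cell protease activity (CellTiter-Fluor, fluorescence) indicates viability. HEK293T cells with luciferase-tagged ATAD5; 15.5 hr compound treatment at 37C.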

A short description of experiment [4]: qHTS assay for small molecule disruptors of the mitochondrial membrane potential - cell viability (AID 720634; calls by dose curve;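 further: human HepG2 liver cancer cells; series mostly up to about 83 µM; nearly all actives have a fitted effect of over 20% in size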). Summed up: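 Human hepatoma HepG2 cells were treated for 1 hr with test chemicals, then given m-MPI dye and CellTiter-Glo. Cell viability reflects luminescence proportional to cellular ATP.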
The nature of experiment [5]: qHTS assay to test for compound auto fluorescence at 590 nm (red) in HepG2 cells (AID 720674). Summed up: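 HepG2 cells, 2,000 per well in MEM with 10% FBS, attached overnight at 37 C, then got 23 nL compound or DMSO. After 1 hr at 37 C, 5% CO2, red fluorescence was read at 540/590 nm against Rose Bengal sodium as reference.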
A short description of experiment [6]: qHTS assay to test for compound auto fluorescence at 535 nm (green) in HepG2 cells (AID 720675).
A short description of experiment [7]: qHTS assay to test for compound auto fluorescence at 460 nm (blue) in HEK293 cells (AID 720678). Summed up: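 Measured: blue fluorescence (Ex 405/Em 460 nm) of compound-treated HEK293 cells, incubated overnight at 37C with 5% CO2 and scaled to triamterene equivalents.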
Experiment [8] is described as follows: qHTS assay to test for compound auto fluorescence at 590 nm (red) in HEK293 cells (AID 720679). In short, it runs like this:
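Using HEK293 cells at 2,000 per well, the screen added 23 nL of each compound after cell attachment and incubated overnight (37C, 5% CO2). The plate reader then captured red-label fluorescence, Ex/Em 540/590nm.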

Experiment [9] is described as follows: qHTS assay for small molecules that induce genotoxicity in human embryonic kidney cells expressing luciferase-tagged ATAD5 (AID 651632). Further: nearly all actives have a fitted effect of over 15% in size. Further: potency means the concentration at half of the fitted maximal effect. In short, it runs like this: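 Genotoxicity read-out via ATAD5-luciferase: HEK293T cells, 16 hr compound incubation at 37C, Amplite detection.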
The nature of experiment [10]: qHTS assay for small molecule disruptors of the mitochondrial membrane potential (AID 720635). Further: potency means the concentration at half of the fitted maximal effect. In short, it runs like this: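 HepG2 cells exposed to compound 1 hr at 37C, then Mito-MPS dye 30 min. Ratio read of aggregate (540/590 nm) versus monomer (490/535 nm) fluorescence.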

`CC(C)[C@H](N)C(=O)OCC(CO)OCn1cnc2c(=O)[nH]c(N)nc21` (stereo partly specified): the Potency entry in experiment [1], in experiment [2], in experiment [3], in [4], in experiment [5] and in [6] was “inactive” each time. Also, the Potency entry in [7] and in [8] was “inactive” each time.
On to `CC(C)[C@@H](N)C(=O)O`, for which the Potency entry in experiment [1], in experiment [9], in experiment [2], in [4], in experiment [5] and in experiment [6] was “inactive” throughout. Also, the Potency result in experiment [7] and in experiment [8] was “inactive” each time.
With `COC(=O)[C@@H](N)CS`, the Potency entry in [1], in experiment [9], in experiment [2], in experiment [10], in experiment [5] and in experiment [6] was “inactive” each time. The Potency result in [7] and in experiment [8] was “inactive” each time.
Consider `NCCCC[C@H](NC(=O)[C@@H]1CCCN1C(=O)[C@@H]1CSSC[C@H](NC(=O)CNC(=O)CNC(=O)CN)C(=O)N[C@@H](Cc2ccc(O)cc2)C(=O)N[C@@H](Cc2ccccc2)C(=O)N[C@@H](CCC(N)=O)C(=O)N[C@@H](CC(N)=O)C(=O)N1)C(=O)NCC(N)=O` (H-GGGCYFQNCPKG-NH2; disulfide 4-9), for which the Potency result in experiment [1], in experiment [2], in experiment [3], in [4], in [10] and in experiment [5] was “inactive” in each case. The Potency entry in experiment [6], in [7] and in experiment [8] was “inactive” throughout.
Turning to `CO/N=C(\C(=O)N[C@@H]1C(=O)N2C(C(=O)OCOC(=O)C(C)(C)C)=C(/C=C\c3scnc3C)CS[C@H]12)c1csc(N)n1`, the Potency entry in experiment [1], in experiment [2], in experiment [3], in experiment [4], in experiment [5] and in experiment [6] was “inactive” each time. Also, in experiment [7], the Potency entry is “inactive”.
For `CN[C@@H]1[C@@H](O)[C@@H](O[C@@H]2[C@@H](O)[C@H](O[C@H]3O[C@H](CN)[C@@H](O)[C@H](O)[C@H]3O)[C@@H](N)C[C@H]2NC(=O)C(O)CN)OC[C@]1(C)O` (stereo partly specified), the Potency entry in experiment [1], in [2], in [3], in experiment [4], in experiment [10] and in experiment [5] was “inactive” each time. The Potency entry in experiment [6], in experiment [7] and in experiment [8] was “inactive” throughout.
Consider `CCCCCCCCCCCCCC[n+]1ccc(C)cc1`, for which the Potency in experiment [1] is 23.7 µM (active); in experiment [10], 13.3 µM (active). The Potency result in [9], in experiment [5], in experiment [6] and in experiment [7] was “inactive” throughout.
`CC1(S(=O)(=O)O)CC(=O)c2ccccc2C1=O` (stereo unspecified): the Potency is 21.1 µM (active) in experiment [1] and 26.6 µM (active) in experiment [2]. For the same compound, the Potency result in experiment [9], in experiment [4], in [5], in experiment [6] and in experiment [8] was “inactive” each time.
For the compound `CCCCC(=O)OCC(=O)[C@]1(O)Cc2c(O)c3c(c(O)c2[C@@H](O[C@H]2C[C@H](NC(=O)C(F)(F)F)[C@H](O)[C@H](C)O2)C1)C(=O)c1c(OC)cccc1C3=O`, the Potency in experiment [1] was 4.22 µM (active); in experiment [9], 3.35 µM (active); in experiment [10], 1.19 µM (active). The Potency result in experiment [4], in experiment [5], in experiment [6], in experiment [7] and in [8] was “inactive” throughout.
Consider `Cc1ccccc1CNc1ncnc2c1ncn2[C@@H]1O[C@H](CO)[C@@H](O)[C@H]1O`, for which the Potency result in experiment [1], in experiment [2], in experiment [3], in experiment [4], in [10] and in experiment [5] was “inactive” each time. Besides, the Potency entry in experiment [6], in [7] and in [8] was “inactive” each time.
On to `CC(=O)OCC(=O)[C@@]12OC3(CCCC3)O[C@@H]1C[C@H]1[C@@H]3CCC4=CC(=O)C=C[C@]4(C)[C@@]3(F)[C@@H](O)C[C@@]12C`, for which the Potency result in experiment [1], in [2], in experiment [3], in [4], in experiment [5] and in experiment [6] was “inactive” each time. The Potency result in experiment [7] and in [8] was “inactive” throughout. In experiment [10], the Potency is 29.8 µM (active).
As for `CNC[C@@H]1CC[C@@H](N)[C@@H](O[C@H]2[C@H](O)[C@@H](O[C@H]3OC[C@](C)(O)[C@H](NC)[C@H]3O)[C@H](N)C[C@@H]2N)O1`, the Potency entry in experiment [1], in experiment [2], in experiment [3], in experiment [4], in [10] and in experiment [5] was “inactive” in each case. Besides, the Potency result in experiment [6], in [7] and in experiment [8] was “inactive” each time.
As for `NC(=S)N=Nc1ccc(NN=C(N)N)cc1`, the Potency entry in experiment [1], in experiment [9], in experiment [4], in experiment [5], in [6] and in experiment [7] was “inactive” in each case. Besides, the Potency entry in experiment [8] is “inactive”. Moreover, the Potency in [3] is 26.6 µM (active); in [10], 2.98 µM (active).
For the compound `CCCC(=O)Nc1ncnc2c1ncn2[C@@H]1O[C@@H]2COP(=O)(O)O[C@H]2[C@H]1OC(=O)CCC`, the Potency result in experiment [1], in [2], in experiment [3], in experiment [4], in [10] and in experiment [5] was “inactive” in each case. Moreover, the Potency entry in experiment [6], in [7] and in [8] was “inactive” in each case.
On to `O=C(NCCNCC(O)COc1ccc(O)cc1)N1CCOCC1` (stereo unspecified), for which the Potency entry in [1], in [9], in experiment [2], in [4], in experiment [5] and in experiment [6] was “inactive” each time. Further, the Potency entry in [7] and in [8] was “inactive” throughout.
For `OC(CN1CCCCC1)c1cc(-c2ccccc2)on1` (stereo unspecified), the Potency entry in [1], in experiment [2], in experiment [3], in experiment [4], in experiment [10] and in experiment [5] was “inactive” throughout. The Potency entry in [6], in [7] and in [8] was “inactive” throughout.
On to `CC(C)(C)NC[C@H](O)COc1ccccc1C1CCCC1`, for which the Potency entry in [1], in experiment [9], in experiment [2], in [4], in experiment [5] and in experiment [6] was “inactive” in each case. The Potency entry in [7] and in experiment [8] was “inactive” throughout.
As for `CCOC(=O)O[C@]1(C(=O)COC(=O)CC)CC[C@H]2[C@@H]3CCC4=CC(=O)C=C[C@]4(C)[C@H]3[C@@H](O)C[C@@]21C`, the Potency entry in [1], in experiment [9], in experiment [2], in [4], in [5] and in [6] was “inactive” in each case. Besides, the Potency entry in [7] and in experiment [8] was “inactive” each time.
In the case of `O=C1C(=O)c2ncccc2-c2cccnc21`, the Potency is 1.68 µM (active) in [1] and 26.6 µM (active) in experiment [10]. Also, the Potency result in experiment [9], in experiment [3], in [4], in [5], in experiment [6] and in experiment [8] was “inactive” throughout.
